Results from PubChem BioAssay (NCI).
About 83,000 compounds went through this panel and 20% of them were active in at least one assay; those are over-represented in the sample as a whole.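 Each cell line was grown in a 96-well plate and treated with one concentration of compound for 48 hours. Values below 10 were considered active.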 Values without a mark were called inactive. The source made the active and inactive calls.

Assays:
Experiment in all cases: NCI-60 one-dose screen, 48 h (100 = growth as untreated, 0 = no growth, -100 = all killed)
Details in all cases: 10 µM unless noted
[1] = test system: OVCAR-8 ovarian
[2] = test system: OVCAR-5 ovarian
[3] = test system: OVCAR-4 ovarian
[4] = test system: SK-OV-3 ovarian
[5] = test system: OVCAR-3 ovarian
[6] = test system: HS 578T breast
[7] = test system: NCI/ADR-RES ovarian
[8] = test system: T-47D breast
[9] = test system: IGROV1 ovarian

| Structure (SMILES) | growth [1] | growth [2] | growth [3] | growth [4] | growth [5] | growth [6] | growth [7] | growth [8] | growth [9] |
| --- | --- | --- | --- | --- | --- | --- | --- | --- | --- |
| COc1ccc(C(=O)COc2cccc(/C=C3\Oc4ccc5ccccc5c4C3=O)c2)cc1 | 70.1% | 103% | 94.9% | 99.5% | 72.4% | 93.3% | 96.4% | 37.9% |  |
| CN1COc2ccc3ccccc3c2C1 | 93% | 77% | 91.7% | 103% | 98.9% |  | 89.8% | 88.2% | 86.3% |
| CC(O)c1nc2c(c(=O)n(C)c(=O)n2C)n1C (configuration not stated) | 105% | 104% | 104% | 102% | 108% | 118% | 113% | 97.6% |  |
| CC(c1ccccn1)C(C)(O)C(C)c1ccccn1 (configuration not stated) | 101% | 98% | 112% | 114% | 106% | 104% | 107% | 118% |  |
| O=C(N1CCC(CN=c2cc3n(-c4ccc(Cl)cc4)c4ccccc4nc-3cc2Nc2ccc(Cl)cc2)CC1)N1CC1 | -67.4% (active) | -78.3% (active) | -74.6% (active) | -63.7% (active) |  | -56.4% (active) | -45.5% (active) | -46.8% (active) | -92.3% (active) |
| CN(C(=O)c1ccccc1)N(C)C(=O)c1ccccc1 | 103% | 99.3% |  | 105% | 127% | 109% | 108% | 94.5% | 95.2% |
| Cc1nn(-c2ccc(Br)cc2)c2nc3c(nc12)C(=O)C(=O)c1ccccc1-3 |  | 100% | 88.3% | 93.6% | 101% | 105% | 86.4% | 91.2% | 81.9% |
| COC(=O)[C@]1(C(C)C)N[C@H](c2cn(-c3ccccc3)nc2-c2ccccc2)[C@@H]2C(=O)N(c3ccc(Cl)cc3)C(=O)[C@@H]21 |  | 101% | 117% | 92.7% | 89.1% | 117% | 90.3% | 93.6% | 103% |
| Cc1nn(-c2ccccc2)c2ncc3c(c12)C(=O)N(Cc1ccccc1)C3=O |  | 63.6% | -57.8% (active) | 14.7% | 19.2% | 22.7% | 42.1% | 43.4% | 14.7% |
| CC(=O)c1cc(C(=O)c2ccc3c(c2)Sc2ccccc2N3)c2c(C)cc(C)cn12 |  | 39.7% | 39.8% | 21% |  | 20.5% | 12.9% | 48.2% | 28.3% |
| Cc1nn(-c2ccccc2)c(Cl)c1C(CC(=O)c1ccc(Cl)cc1)CC(=O)c1ccc(Cl)cc1 |  | 93.8% | 97.8% | 91.8% |  | 97.3% | 90.2% | 85.8% | 101% |
| Cc1ccc(C(O)C2=CC(=O)c3ccccc3C2=O)cc1 (configuration not stated) | 91.3% | 95.4% |  | 105% | 93.3% | 104% | 96.4% | 76.5% | 89.6% |
| CC(C)(C)c1cc(O)c(O)c(C(C)(C)C)c1 |  | 55.3% |  | 67% | 20.9% | 43.6% | 51.9% | 12.8% | 49.9% |
| COc1ccc2nc3cc(Cl)ccc3c(Nc3cc(C(C)C)c(O)cc3C)c2c1 |  | 68.7% | 30.2% | 63.3% |  | 65.5% | 38% | 13.9% |  |
| O=C(NCCCO)c1cc(Cl)ccc1O | 17.8% | 45% |  | 40.6% | -14.9% (active) | 19.3% | 95.8% | 30% | 28.1% |
| COc1ccc(C(=O)/C=C/c2c(Cl)nc3c(c(C)nn3-c3ccccc3)c2-c2ccc(Br)cc2)cc1 |  | 99.6% | 107% | 97.3% | 115% | 113% | 108% | 100% |  |
| Cc1c(C(N)=O)sc2c1c(=O)n(Cc1ccccc1)c1nnc(SCC(=O)Nc3ccc(Cl)cc3)n21 |  | 64.9% | -80.2% (active) | 24.8% | -3.77% (active) | 6.54% (active) | 82.2% | -23.9% (active) | 23.1% |
| Cc1nn(-c2ccc(Cl)cc2)c2nc3c(nc12)C(=O)c1ccccc1-3 |  | 90.8% | 34.5% | 32.7% | 62.8% | 63.7% | 62.9% | 73.7% | 77.3% |
| O=C(NCCc1ccccc1)C1CCC(=O)N1Cc1ccc(Br)cc1 (configuration not stated) |  | 94.4% | 111% | 101% | 116% | 113% | 107% | 106% | 103% |
| Cc1nn(-c2ccc(Cl)cc2)c2nc3c(nc12)C(=O)C(=O)c1ccccc1-3 |  | 95.9% | 48.4% | 93.8% | 2.92% (active) | 61.3% | 76.5% | 67.6% | 59.1% |
| Cc1nn(-c2ccccc2)c2nc3c(nc12)C(=O)CCC3 |  | 104% | 81.4% | 99.7% | 98.8% | 97.1% | 94.8% | 79.2% | 96.6% |
| COC(=O)[C@]1(CCSC)N[C@H](c2cn(-c3ccccc3)nc2C)[C@@H]2C(=O)N(c3ccc(C)cc3)C(=O)[C@@H]21 |  | 94.6% | 112% | 98.5% | 114% | 103% | 93.4% | 101% | 115% |
| Clc1ccccc1[C@@H]1C[C@@H]2Cc3cc(Br)c4ccccc4c3N1O2 |  | 70.9% | 49.9% | 38.5% | -8.24% (active) | 28.4% | 15.4% | 65.3% |  |
| c1ccc(-c2nn[nH]n2)c(-c2ccc(CN3CCN(c4nsc5ccccc45)CC3)cc2)c1 |  | 96.8% | 85.6% | 105% | 91.4% | 105% | 92% | 68.7% | 113% |
| CCN(CC)c1ccc(C(O)C2=CC(=O)c3ccccc3C2=O)cc1 (configuration not stated) | -3.87% (active) | -23.8% (active) |  | 73.1% | -77.2% (active) | -10.6% (active) | 84.4% | -60.6% (active) | -42.7% (active) |
| CCOC(Cc1c(N)[nH]c(=S)[nH]c1=O)OCC | 96.2% | 93.9% |  | 107% | 120% | 120% | 102% | 99% | 104% |
| ClC1=C(Cl)C(=C2C(Cl)=C(Cl)C(Cl)=C2Cl)C(Cl)=C1Cl |  | 115% | 100% | 91.6% | 114% | 94.1% | 105% | 79.5% | 108% |
| Cc1ccc(NC(=O)CSc2nnc3n(Cc4ccccc4)c(=O)c4c(C)c(C(N)=O)sc4n23)cc1 |  | 75.8% | -62.3% (active) | -7.67% (active) | 9.55% (active) | 6.99% (active) | 92.8% | -19.7% (active) | 50.8% |
| N#CCCN(CCO)c1ccccc1 |  | 108% |  | 101% | 105% | 102% | 112% | 92% | 103% |
| c1ccc(Nc2nnc(-c3cc(-c4cccnc4)n(-c4ccccc4)n3)s2)cc1 | 59.9% | 105% |  | 109% | 106% | 119% | 62.4% | 51.3% | 108% |
